Reference: PubChem BioAssay (NCI)
This is part of a sample that, as a whole, favours compounds with a hit. Of some 83,000 tested, about 20% had one in any assay.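 Single-dose data. Exposure time 48 hours. Values below 10 considered active.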 Calls of active or inactive are those of the source.

How the values were obtained:
Assay in all cases: NCI-60 one-dose screen, 48 h (100 = growth as untreated, 0 = no growth, -100 = all killed)
[1] = tested on: HOP-92 NSCLC; details: 10 µM
[2] = tested on: K-562 leukemia; details: 10 µM
[3] = tested on: RXF 393 renal; details: 10 µM
[4] = tested on: SNB-19 CNS; details: 10 µM
[5] = tested on: SK-MEL-28 melanoma; details: 10 µM
[6] = tested on: EKVX NSCLC; details: 10 µM
[7] = tested on: UO-31 renal; details: 10 µM
[8] = tested on: CCRF-CEM leukemia; details: 10 µM
[9] = tested on: MOLT-4 leukemia; details: 10 µM
[10] = tested on: SR leukemia; details: 10 µM
[11] = tested on: IGROV1 ovarian; details: 10 µM
[12] = tested on: MDA-MB-468 breast; details: 10 µM unless noted
[13] = tested on: NCI-H226 lung; details: 10 µM
[14] = tested on: MDA-MB-231 breast; details: 10 µM
[15] = tested on: U251 CNS; details: 10 µM
[16] = tested on: LOX IMVI melanoma; details: 10 µM
[17] = tested on: HS 578T breast; details: 10 µM
[18] = tested on: SW-620 colon; details: 10 µM
[19] = tested on: COLO 205 colon; details: 10 µM

Measured: growth

O=C(/C=C/c1ccc(F)cc1)c1nc2ccccc2n1Cc1ccc(Br)cc1
active: [1] -51.5% | [2] -12.7% | [3] -91.1% | [4] -63.7% | [5] -58.4% | [6] -91.5% | [7] -92.5% | [8] -1.81% | [9] -13.4% | [10] -19.5% | [11] -35% | [12] -90.8%

C[C@H]1[C@H](OC(=O)CCC(=O)N(CCCc2cn(-c3ccc([N+](=O)[O-])cc3)nn2)CCNc2ccnc3cc(Cl)ccc23)O[C@@H]2OC3(C)CC[C@H]4[C@H](C)CC[C@@H]1[C@@]24OO3
inactive: [13] 61.6% | [1] 24.9% | [14] 50.2% | [3] 26.1% | [15] 55.9% | [16] 21.7% | [7] 18.3% | [8] 26.3% | [17] 52.8% | [18] 38% | [12] 31.2%
active: [2] 8.36% | [9] 2.71% | [10] -15.2%

CC1=C(COCCOC(=O)c2ccc(S(=O)(=O)F)cc2)C2=C(C)C3(CC3)[C@@](C)(O)C(=O)C2=C1
active: [13] -39.9% | [1] -29.7% | [14] -27.2% | [3] -81.4% | [15] 4.59% | [16] -62.7% | [7] -33.3% | [11] -24.3% | [17] -12.9% | [12] -87.5%
inactive: [2] 32.6% | [8] 15.8% | [9] 36% | [18] 62.3%

O=C(/C=C/c1ccc(F)cc1)c1nc2ccccc2n1Cc1ccc(F)cc1
active: [19] -32% | [2] 1.64% | [3] -67.6% | [5] -15.8% | [7] -33.6% | [8] 7.89% | [9] 1.05% | [10] 1.79% | [12] -15.7%
inactive: [1] 22.9% | [4] 13.8%
